# According to PubChem BioAssay (EPA / NIEHS):
# Results filed as inconclusive are left out. The source made the active and inactive calls. Rule for the calls: active = hit-call score of the fitted dose curve at least 0.9, where 1 is the maximum; inconclusive = response in the unintended direction; inactive = score below 0.9.
# Tests used:
# PGR (gene 5241) = PGR (gene 5241) (UniProt P06401); test: NVS_NR_hPR: NovaScreen (NVS) Nuclear Receptor Binding Assay for human Progestron Receptor (PR) (AID 2283360);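 note: active means loss of bound radioligand signal versus DMSO baseline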
# Outline: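 Radioligand competition binding on receptor extracted from T47D cells, read by scintillation counting 18 h after dosing. Loss of signal versus DMSO; primary screen in duplicate at 25 uM, actives followed in concentration series.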
# [1] = biological target: Retinoic acid receptor alpha (Homo sapiens) (UniProt P10276); test: NVS_NR_hRARa_Agonist: NovaScreen (NVS) Nuclear Receptor Binding Assay for human Retinoic Acid Alpha Receptor Agonism (RAR) (AID 2283361)
# Outline: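 Compounds screened at 25 uM, duplicate, then in concentration series if active. Detection: TR-FRET gain of signal versus DMSO after 2 h with cell-free extracted RARα.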
# [2] = biological target: rat Androgen Receptor (AR), Ar (gene 24208) (UniProt P15207); test: NVS_NR_rAR: NovaScreen (NVS) Nuclear Receptor Binding Assay for rat Androgen Receptor (AR) (AID 2283366)
# Outline: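 Actives from a duplicate single-concentration (25 uM) primary run went on to concentration series. Displacement of radioligand was counted by filtration and scintillation, 18 h post-dose, using prostate extracts from testosterone-pretreated rats, with DMSO as baseline.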
# [3] = biological target: human Dopamine Transporter (DAT), SLC6A3 (gene 6531) (UniProt Q01959); test: NVS_TR_hDAT: NovaScreen (NVS) Transporter Assay for human Dopamine Transporter (DAT) (AID 2283374);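 note: activity means loss of bound radioligand signal relative to DMSO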
# Outline: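 Extracted human SLC6A3 protein incubated 1 h with radioligand and test chemical; bound fraction separated on filters and counted. Single 25 uM duplicate screen preceded concentration-response follow-up; positive and negative controls on every plate.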
# [4] = biological target: human Norepinephrine Transporter (NET), SLC6A2 (gene 6530) (UniProt P23975); test: NVS_TR_hNET: NovaScreen (NVS) Transporter Assay for human Norepinephrine Transporter (NET) (AID 2283377);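 note: cell-free membrane protein extracted from CHO cells expressing human NET; displacement of radioligand from human NET seen as loss of scintillation signal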
# Outline: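 In this cell-free binding screen, chemicals at 25 uM (duplicate) compete with a radioligand for CHO-derived human NET over 1 hour, with filter-based radiodetection.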
# [5] = biological target: rat Serotonin Transporter (SERT), Slc6a4 (gene 25553) (UniProt P31652); test: NVS_TR_rSERT: NovaScreen (NVS) Transporter Assay for rat Serotonin Transporter (SERT) (AID 2283375)
# Outline: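 Radioligand binding with competitive displacement on rat forebrain membrane preparations, counted by filtration and scintillation after 1 h. Primary single-point duplicates at 25 uM; active chemicals followed up in concentration-response. DMSO served as baseline.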
# [6] = biological target: Estrogen receptor (Homo sapiens) + Estrogen receptor beta (Homo sapiens) (UniProt P03372+Q92731); test: OT_ER_ERaERb_1440: Odyssey Thera (OT) 24-hour HEK293T Protein-Complementation Assay for Estrogen Receptor-alpha/-beta Homodimer (AID 2283356);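 note: heteromer of ER alpha and ER beta binding domains; hits raise reporter fluorescence and both agonists and antagonists give an increase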
# Outline: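 Fragment complementation between ER alpha (310-547) and ER beta (263-489) ligand-binding domains in HEK293T cells; signal read 24 h post-dosing by laser scanning cytometer. Gain of fluorescence relative to DMSO fitted.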
# [7] = biological target: Estrogen receptor beta (Homo sapiens) (UniProt Q92731); test: OT_ER_ERbERb_0480: Odyssey Thera (OT) 8-hour HEK293T Protein-Complementation Assay for Estrogen Receptor-beta/-beta Homodimer (AID 2283357);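 note: active means signal gain over DMSO baseline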
# Outline: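 Fluorescence gain from complemented reporter fragments on ER-beta LBD homodimer in HEK293T was quantified against DMSO controls after 8 h treatment, fixation in 4% formaldehyde and Draq5 staining.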
# [8] = biological target: Estrogen receptor beta (Homo sapiens) (UniProt Q92731); test: OT_ER_ERbERb_1440: Odyssey Thera (OT) 24-hour HEK293T Protein-Complementation Assay for Estrogen Receptor-beta/-beta Homodimer (AID 2283380);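 note: fluorescence gain from ER beta LBD homodimer complementation read by laser scanning cytometry; scored as signal increase over DMSO baseline for both agonists and antagonists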
# Outline: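 HEK293T cells stably expressing human ER-beta LBD (aa 310-547) PCA homodimer pair, dosed 24 h; formaldehyde-fixed, Draq5-stained. Readout: increase in nuclear (agonist) or nuclear plus cytoplasmic (antagonist) fluorescence intensity versus DMSO, gain-of-signal fitting.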
# [9] = biological target: human Peroxisome Proliferator-activated Receptor alpha (PPARa), PPARA (gene 5465) (UniProt Q07869); test: NVS_NR_hPPARa: NovaScreen (NVS) Nuclear Receptor Binding Assay for human Peroxisome Proliferator-activated Receptor alpha (PPARa) (AID 2283359);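 note: activity means loss of TR-FRET signal versus DMSO baseline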
# Outline: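 One-hour incubation, cell-free extracted protein, TR-FRET binding readout; signal loss vs DMSO scored. Screen: 25 uM duplicates, confirmatory dose series for actives.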
# [10] = biological target: Glucocorticoid receptor (Homo sapiens) (UniProt P04150); test: NVS_NR_hGR: NovaScreen (NVS) Nuclear Receptor Binding Assay for human Glucocorticoid Receptor (GR) (AID 2283363);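 for AC50: activity is loss of specific radioligand binding signal relative to DMSO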
# Outline: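 Single-readout cell-free binding: radioligand plus extracted receptor, 16-hour dosing, filter radiodetection; 25 uM duplicate primary, concentration series secondary.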
# [11] = biological target: mouse Estrogen Receptor alpha (Era), Esr1 (gene 13982) (UniProt P19785); test: NVS_NR_mERa: NovaScreen (NVS) Nuclear Receptor Binding Assay for mouse Estrogen Receptor alpha (Era) (AID 2283378);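 note: hit means loss of bound radioligand signal relative to DMSO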
# Outline: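 Filter radiodetection of radioligand displacement from extracted receptor protein, measured 18 h post-dose. Single 25 uM concentration in duplicate initially, with concentration-series follow-up. Binding loss fitted relative to DMSO.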
# [12] = biological target: Retinoic acid receptor alpha (Homo sapiens) (UniProt P10276); test: NVS_NR_hRAR_Antagonist: NovaScreen (NVS) Nuclear Receptor Binding Assay for human Retinoic Acid Alpha Receptor Antagonism (RAR) (AID 2283358)
# Outline: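 Chemicals were first tested in duplicate at 25 uM, then actives in concentration series, in a cell-free TR-FRET antagonist binding format. Measurements were taken 2 hours after dosing and loss of signal was evaluated against DMSO controls.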
# [13] = biological target: Nuclear receptor subfamily 1 group I member 2 (Homo sapiens) (UniProt O75469); test: NVS_NR_hPXR: NovaScreen (NVS) Nuclear Receptor Binding Assay for human Pregnane X Receptor (PXR) (AID 2283365);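 note: a drop in FRET signal versus DMSO baseline means the compound binds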
# Outline: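 Human PXR binding measured by TR-FRET in a cell-free format, 2 h exposure. Single-concentration duplicates at 25 uM preceded concentration-response retests of actives; endpoint fitted positively relative to DMSO, loss of signal indicating binding.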
# [14] = biological target: guinea pig Sigma Receptor, Non-selective Binding, SIGMAR1 (gene 100135589) (UniProt Q60492); test: NVS_OR_gSIGMA_NonSelective: NovaScreen (NVS) Nuclear Receptor Binding Assay for guinea pig Sigma Receptor, Non-selective Binding (AID 2283367)
# Outline: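 Test chemicals were screened in duplicate at 25 uM, then in concentration series if active, against radioligand binding to guinea pig brain membranes; filtration and scintillation counting at 1 h measured remaining bound ligand.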
# [15] = test system: guinea pig Dopamine Transporter (DAT), gene 100714898; test: NVS_TR_gDAT: NovaScreen (NVS) Transporter Assay for guinea pig Dopamine Transporter (DAT) (AID 2283369);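 note: active compounds lower bound radioligand signal relative to DMSO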
# Outline: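 Radioligand displacement on membranes from guinea pig striatum, 2 h exposure, bound label counted by filtration and scintillation. Tested at 25 uM in duplicate, then actives in concentration series to 50 uM; DMSO as negative control.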
# Sequence of Nuclear receptor subfamily 1 group I member 2 (Homo sapiens) (O75469 whole entry, looked up): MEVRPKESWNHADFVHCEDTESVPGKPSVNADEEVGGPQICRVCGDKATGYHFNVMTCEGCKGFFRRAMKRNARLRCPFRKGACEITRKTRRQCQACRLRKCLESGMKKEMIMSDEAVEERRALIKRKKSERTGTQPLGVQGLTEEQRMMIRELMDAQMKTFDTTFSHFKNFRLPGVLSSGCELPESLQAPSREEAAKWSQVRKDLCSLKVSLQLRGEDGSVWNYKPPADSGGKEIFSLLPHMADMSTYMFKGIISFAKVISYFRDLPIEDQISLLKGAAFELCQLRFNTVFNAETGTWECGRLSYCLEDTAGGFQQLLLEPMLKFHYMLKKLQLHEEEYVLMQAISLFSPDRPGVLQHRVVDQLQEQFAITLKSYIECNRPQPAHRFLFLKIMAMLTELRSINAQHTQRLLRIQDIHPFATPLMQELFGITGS
# Sequence of Retinoic acid receptor alpha (Homo sapiens) (P10276 whole entry, looked up): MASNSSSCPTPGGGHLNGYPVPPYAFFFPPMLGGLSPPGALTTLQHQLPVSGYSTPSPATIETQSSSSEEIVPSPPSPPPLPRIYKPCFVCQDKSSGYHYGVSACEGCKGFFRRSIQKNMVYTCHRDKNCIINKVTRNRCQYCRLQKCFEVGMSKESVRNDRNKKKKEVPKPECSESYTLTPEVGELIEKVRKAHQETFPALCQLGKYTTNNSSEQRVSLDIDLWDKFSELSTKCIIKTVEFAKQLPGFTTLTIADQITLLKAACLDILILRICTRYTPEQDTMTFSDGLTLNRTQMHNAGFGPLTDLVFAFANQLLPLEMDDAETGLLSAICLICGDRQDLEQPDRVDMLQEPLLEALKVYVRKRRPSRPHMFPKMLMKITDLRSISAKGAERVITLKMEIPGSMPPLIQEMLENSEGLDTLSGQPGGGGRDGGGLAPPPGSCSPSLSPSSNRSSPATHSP
# Sequence of Estrogen receptor (Homo sapiens) + Estrogen receptor beta (Homo sapiens) (P03372 whole entry, looked up, the tested form may be a part): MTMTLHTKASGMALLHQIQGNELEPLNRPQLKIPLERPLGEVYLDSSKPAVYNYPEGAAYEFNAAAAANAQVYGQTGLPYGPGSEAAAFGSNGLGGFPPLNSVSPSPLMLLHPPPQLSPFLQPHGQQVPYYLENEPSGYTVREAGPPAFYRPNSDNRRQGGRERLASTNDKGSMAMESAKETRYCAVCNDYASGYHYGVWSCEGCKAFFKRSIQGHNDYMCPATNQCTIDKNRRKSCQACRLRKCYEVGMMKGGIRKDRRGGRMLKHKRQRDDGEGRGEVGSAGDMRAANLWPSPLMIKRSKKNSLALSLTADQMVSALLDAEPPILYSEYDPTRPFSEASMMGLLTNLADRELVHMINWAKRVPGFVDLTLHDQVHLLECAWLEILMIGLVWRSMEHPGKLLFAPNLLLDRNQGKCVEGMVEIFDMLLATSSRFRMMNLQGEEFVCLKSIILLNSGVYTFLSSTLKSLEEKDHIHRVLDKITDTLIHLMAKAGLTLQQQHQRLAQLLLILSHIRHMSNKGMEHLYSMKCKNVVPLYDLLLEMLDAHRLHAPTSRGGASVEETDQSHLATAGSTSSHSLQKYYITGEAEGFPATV
# Sequence of Estrogen receptor (Homo sapiens) + Estrogen receptor beta (Homo sapiens) (Q92731 whole entry, looked up, the tested form may be a part): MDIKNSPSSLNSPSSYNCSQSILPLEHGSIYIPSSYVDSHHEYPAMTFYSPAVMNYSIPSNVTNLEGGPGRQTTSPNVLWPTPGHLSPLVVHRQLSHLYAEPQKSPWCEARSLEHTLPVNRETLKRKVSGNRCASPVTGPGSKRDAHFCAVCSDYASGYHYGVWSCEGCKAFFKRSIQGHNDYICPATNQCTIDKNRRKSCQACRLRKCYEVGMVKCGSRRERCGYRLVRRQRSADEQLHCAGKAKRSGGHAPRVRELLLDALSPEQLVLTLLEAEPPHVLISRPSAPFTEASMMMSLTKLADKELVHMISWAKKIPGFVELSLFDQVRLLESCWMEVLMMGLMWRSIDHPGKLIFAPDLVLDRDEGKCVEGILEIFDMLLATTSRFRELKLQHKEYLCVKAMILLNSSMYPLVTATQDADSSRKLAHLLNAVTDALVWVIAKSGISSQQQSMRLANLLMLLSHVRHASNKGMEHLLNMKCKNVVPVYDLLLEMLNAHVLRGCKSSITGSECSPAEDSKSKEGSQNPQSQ
# Sequence of Estrogen receptor beta (Homo sapiens) (Q92731 whole entry, looked up, the tested form may be a part): as above
# Sequence of human Peroxisome Proliferator-activated Receptor alpha (PPARa), PPARA (gene 5465) (Q07869 whole entry, looked up): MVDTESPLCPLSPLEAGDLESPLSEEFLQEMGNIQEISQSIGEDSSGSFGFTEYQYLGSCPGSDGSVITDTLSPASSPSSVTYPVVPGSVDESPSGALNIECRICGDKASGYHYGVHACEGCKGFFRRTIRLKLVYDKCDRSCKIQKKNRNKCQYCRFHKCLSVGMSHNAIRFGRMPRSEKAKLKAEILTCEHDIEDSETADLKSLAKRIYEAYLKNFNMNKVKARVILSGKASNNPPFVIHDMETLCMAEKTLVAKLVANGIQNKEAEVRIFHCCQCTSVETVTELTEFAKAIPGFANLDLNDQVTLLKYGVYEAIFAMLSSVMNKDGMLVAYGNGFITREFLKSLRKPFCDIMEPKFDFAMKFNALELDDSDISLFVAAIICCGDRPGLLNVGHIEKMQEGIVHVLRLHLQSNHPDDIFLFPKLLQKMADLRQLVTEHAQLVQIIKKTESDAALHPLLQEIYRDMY
# Sequence of PGR (gene 5241) (P06401 whole entry, looked up): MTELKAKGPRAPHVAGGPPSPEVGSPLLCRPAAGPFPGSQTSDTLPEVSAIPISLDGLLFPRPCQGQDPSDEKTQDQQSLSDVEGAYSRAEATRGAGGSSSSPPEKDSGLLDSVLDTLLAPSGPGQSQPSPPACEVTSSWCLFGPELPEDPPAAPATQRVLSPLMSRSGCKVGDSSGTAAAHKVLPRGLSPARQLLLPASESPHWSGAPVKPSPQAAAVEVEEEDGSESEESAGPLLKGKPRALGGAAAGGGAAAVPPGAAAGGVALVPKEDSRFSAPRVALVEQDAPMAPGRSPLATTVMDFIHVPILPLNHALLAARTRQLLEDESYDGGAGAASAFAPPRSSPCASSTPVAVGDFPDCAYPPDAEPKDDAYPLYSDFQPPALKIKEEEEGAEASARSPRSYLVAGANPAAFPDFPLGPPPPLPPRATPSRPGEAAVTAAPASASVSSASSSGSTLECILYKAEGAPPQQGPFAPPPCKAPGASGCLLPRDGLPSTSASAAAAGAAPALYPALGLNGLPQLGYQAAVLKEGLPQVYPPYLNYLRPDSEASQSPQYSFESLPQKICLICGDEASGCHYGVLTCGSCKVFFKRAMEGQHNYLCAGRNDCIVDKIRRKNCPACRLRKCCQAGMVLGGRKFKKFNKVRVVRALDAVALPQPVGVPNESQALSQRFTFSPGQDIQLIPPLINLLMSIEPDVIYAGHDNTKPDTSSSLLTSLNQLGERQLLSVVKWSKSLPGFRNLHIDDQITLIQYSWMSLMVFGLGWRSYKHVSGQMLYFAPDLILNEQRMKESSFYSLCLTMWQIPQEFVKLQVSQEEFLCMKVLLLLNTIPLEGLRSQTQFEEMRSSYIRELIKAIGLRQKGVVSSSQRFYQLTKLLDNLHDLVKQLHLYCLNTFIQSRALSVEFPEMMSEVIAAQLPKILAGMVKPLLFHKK
# Sequence of Glucocorticoid receptor (Homo sapiens) (P04150 whole entry, looked up): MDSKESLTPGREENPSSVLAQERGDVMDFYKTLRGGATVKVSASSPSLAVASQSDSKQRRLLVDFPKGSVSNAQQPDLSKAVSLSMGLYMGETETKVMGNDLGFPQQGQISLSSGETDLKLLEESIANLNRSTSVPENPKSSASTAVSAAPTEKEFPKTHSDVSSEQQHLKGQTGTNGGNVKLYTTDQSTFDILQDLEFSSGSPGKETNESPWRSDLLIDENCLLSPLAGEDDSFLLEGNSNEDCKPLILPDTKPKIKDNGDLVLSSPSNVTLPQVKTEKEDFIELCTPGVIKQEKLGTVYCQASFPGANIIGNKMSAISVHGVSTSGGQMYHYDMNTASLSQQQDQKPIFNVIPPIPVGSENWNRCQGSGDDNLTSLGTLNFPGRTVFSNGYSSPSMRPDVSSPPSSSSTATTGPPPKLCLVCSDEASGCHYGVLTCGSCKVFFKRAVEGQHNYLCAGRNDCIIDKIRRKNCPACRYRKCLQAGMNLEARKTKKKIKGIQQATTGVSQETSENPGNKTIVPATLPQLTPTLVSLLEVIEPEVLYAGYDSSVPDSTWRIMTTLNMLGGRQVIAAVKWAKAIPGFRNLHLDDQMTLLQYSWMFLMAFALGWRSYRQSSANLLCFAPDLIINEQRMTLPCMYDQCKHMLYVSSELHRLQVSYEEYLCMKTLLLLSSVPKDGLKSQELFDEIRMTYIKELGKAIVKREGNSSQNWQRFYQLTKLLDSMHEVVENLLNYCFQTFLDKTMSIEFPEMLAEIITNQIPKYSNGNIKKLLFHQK
# Sequence of guinea pig Sigma Receptor, Non-selective Binding, SIGMAR1 (gene 100135589) (Q60492 whole entry, looked up): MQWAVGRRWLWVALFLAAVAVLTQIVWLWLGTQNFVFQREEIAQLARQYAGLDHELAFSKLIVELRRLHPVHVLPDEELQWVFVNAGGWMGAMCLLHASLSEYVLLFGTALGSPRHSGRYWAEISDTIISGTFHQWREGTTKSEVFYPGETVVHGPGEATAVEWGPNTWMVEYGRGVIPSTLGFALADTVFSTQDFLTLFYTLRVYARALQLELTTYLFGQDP
compound,measurement,setting,value
C#CC1(O)CC[C@H]2[C@@H]3CCC4=CCCC[C@@H]4[C@H]3CC[C@@]21C (stereo partly drawn),AC50,PGR (gene 5241),39.6 µM (active)
O=S(=O)(O)c1ccccc1C=Cc1ccc(-c2ccc(C=Cc3ccccc3S(=O)(=O)O)cc2)cc1,AC50,[1],12.1 µM (active)
CN(C)c1ccc(C(=N)c2ccc(N(C)C)cc2)cc1,AC50,[1],14.1 µM (active)
CC(C)c1ccc2c(C(C)C)cc(C(C)C)c(S(=O)(=O)O)c2c1,AC50,[2],7.33 µM (active)
Oc1ccc(Cl)cc1Cc1cc(Cl)ccc1O,AC50,[2],1.42 µM (active)
CCCCC/C=C\C/C=C\CCCCCCCC(=O)OC,outcome,[3],inactive
same,AC50,[4],25 µM (active)
CC(C)(c1cc(Br)c(OCCO)c(Br)c1)c1cc(Br)c(OCCO)c(Br)c1,AC50,[5],2.88 µM (active)
CC(C)(C)c1ccc(N)cc1,outcome,[6],inactive
same,outcome,[7],inactive
same,outcome,[8],inactive
Cc1ccc(C(C)c2ccc(C)c(C)c2)cc1C,AC50,[6],83.6 µM (active)
same,AC50,[7],68.1 µM (active)
same,outcome,[8],inactive
CCOC(=O)CC,outcome,[6],inactive
same,outcome,[7],inactive
same,outcome,[8],inactive
CCO[Si](C)(OCC)OCC,outcome,[6],inactive
same,outcome,[7],inactive
same,outcome,[8],inactive
OC1CCCC1,outcome,[6],inactive
same,outcome,[8],inactive
CC1=CC[C@H]2C[C@@H]1C2(C)C,outcome,[6],inactive
same,outcome,[7],inactive
same,outcome,[8],inactive
CCCCCCCC[N+](C)(CCCCCCCC)CCCCCCCC,AC50,[9],6.9 µM (active)
same,AC50,[1],4.37 µM (active)
same,outcome,[10],inactive
same,AC50,[11],0.338 µM (active)
same,outcome,[8],inactive
CCCCC(CC)CCC(CC(C)C)OS(=O)(=O)O (stereo not drawn),outcome,[6],inactive
same,outcome,[12],inactive
same,AC50,[13],2.49 µM (active)
same,outcome,[8],inactive
Cn1c([N+](=O)[O-])cnc1COC(N)=O,outcome,[6],inactive
same,outcome,[7],inactive
same,outcome,[8],inactive
C=CC(=O)NC(C)(C)CS(=O)(=O)O,outcome,[6],inactive
same,outcome,[7],inactive
same,outcome,[8],inactive
CCN(CCC#N)c1ccc(N=Nc2c(Cl)cc([N+](=O)[O-])cc2Cl)cc1,AC50,[12],6.24 µM (active)
same,AC50,[10],25 µM (active)
same,AC50,[13],0.433 µM (active)
CCCCCCCC/C=C\CCCCCCCC(=O)O,outcome,[7],inactive
same,AC50,[9],8.82 µM (active)
same,AC50,[11],35.8 µM (active)
same,outcome,[8],inactive
C=C1C2CCC(C2)C1(C)C (stereo not drawn),outcome,[6],inactive
same,outcome,[8],inactive
O=C1C(N(CO)C(=O)NCO)N(CO)C(=O)N1CO (stereo not drawn),outcome,[6],inactive
same,outcome,[7],inactive
same,outcome,[8],inactive
NC(=O)N=NC(N)=O,outcome,[6],inactive
same,outcome,[7],inactive
same,outcome,[8],inactive
O=C(C=Cc1ccccc1)OCc1ccccc1,outcome,[6],inactive
same,outcome,[7],inactive
same,outcome,[8],inactive
Cc1cc(C)c(C(=O)O)c(C)c1,outcome,[6],inactive
same,outcome,[7],inactive
same,outcome,[8],inactive
O=C(C(Cl)Cl)N1CCOC12CCCCC2,outcome,[6],inactive
same,outcome,[7],inactive
same,outcome,[8],inactive
Cc1ccc(C(C)(C)C)cc1,outcome,[9],inactive
CO[Si](OC)(OC)c1ccccc1,outcome,[6],inactive
same,outcome,[8],inactive
CC1=NN(c2cc(S(=O)(=O)O)ccc2Cl)C(=O)C1N=Nc1ccccc1 (stereo not drawn),outcome,[6],inactive
same,outcome,[7],inactive
same,outcome,[8],inactive
CCOC(=O)Cc1cccc2ccccc12,outcome,[6],inactive
same,outcome,[7],inactive
same,outcome,[8],inactive
CO[Si](CCC1CCC2OC2C1)(OC)OC (stereo not drawn),outcome,PGR (gene 5241),inactive
CCCCCCCCO[C@@H]1O[C@H](CO)[C@@H](O)[C@H](O)[C@H]1O,outcome,[6],inactive
same,outcome,[7],inactive
same,outcome,[8],inactive
OCCCS,outcome,PGR (gene 5241),inactive
Cc1cc(C)c(C)cc1C,outcome,[9],inactive
CNC(=S)NN,outcome,[6],inactive
same,outcome,[8],inactive
c1c[nH]cn1,outcome,[6],inactive
same,outcome,[8],inactive
CC(C)(C)c1ccc(OC(=O)c2ccccc2O)cc1,AC50,[6],55.2 µM (active)
same,outcome,[7],inactive
same,AC50,[8],32 µM (active)
CC(C)(C)c1n[nH]c(=O)n(N)c1=O,AC50,PGR (gene 5241),0.131 µM (active)
C1CN(SSN2CCOCC2)CCO1,outcome,[13],inactive
CC(C)C1=CC2=CC[C@@H]3[C@](C)(CCC[C@@]3(C)C(=O)O)[C@H]2CC1,AC50,[13],16 µM (active)
S=C(NC1CCCCC1)NC1CCCCC1,AC50,[14],5.93 µM (active)
CCCCCCCCCCCCCCCC[N+](C)(C)CC,AC50,[14],1.23 µM (active)
c1ccc2c(c1)ccc1ncccc12,AC50,[15],34.7 µM (active)
COc1ccc2nc(N)sc2c1,outcome,[15],inactive
